# What was measured:
# Settings in all cases: virion
# ACTR2 = ACTR2 (UniProt P61160)
# ACTR3 = ACTR3 (UniProt P61158)
# AKTIP = AKTIP (UniProt Q9H8T0)
# ANXA4 = ANXA4 (UniProt P09525)
# AP1M1 = AP1M1 (UniProt Q9BXS5)
# AP1S1 = AP1S1 (UniProt P61966)
# AP3S1 = AP3S1 (UniProt Q92572)
# ARHGEF1 = ARHGEF1 (UniProt Q92888)
# ARPC4 = ARPC4 (UniProt P59998)
# ARPC5L = ARPC5L (UniProt Q9BPX5)
# ASCC2 = ASCC2 (UniProt Q9H1I8)
# ATP6V1A = ATP6V1A (UniProt P38606)
# ATP6V1D = ATP6V1D (UniProt Q9Y5K8)
# BZW1 = BZW1 (UniProt Q7L1Q6)
# DNM2 = DNM2 (UniProt P50570)
# LRRC59 = LRRC59 (UniProt Q96AG4)
# CALR = CALR (UniProt P27797)
# Chain of CALR (P27797 whole entry): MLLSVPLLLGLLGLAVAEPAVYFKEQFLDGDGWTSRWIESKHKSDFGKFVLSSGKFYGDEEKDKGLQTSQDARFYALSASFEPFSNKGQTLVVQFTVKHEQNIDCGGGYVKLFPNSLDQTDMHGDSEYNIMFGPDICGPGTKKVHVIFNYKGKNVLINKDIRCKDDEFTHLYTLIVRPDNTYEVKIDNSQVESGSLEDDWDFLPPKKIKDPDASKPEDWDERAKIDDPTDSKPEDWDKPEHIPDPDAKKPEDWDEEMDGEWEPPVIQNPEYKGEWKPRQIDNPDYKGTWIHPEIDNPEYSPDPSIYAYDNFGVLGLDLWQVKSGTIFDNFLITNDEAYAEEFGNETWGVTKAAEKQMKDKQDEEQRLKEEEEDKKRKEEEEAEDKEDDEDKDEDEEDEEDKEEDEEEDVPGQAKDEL
# HSP90B1 = HSP90B1 (UniProt P14625)
# HSPA4 = HSPA4 (UniProt P34932)
# HSPA8 = HSPA8 (UniProt P11142)
# HSPH1 = HSPH1 (UniProt Q92598)
# MANF = MANF (UniProt P55145)
# PPIB = PPIB (UniProt P23284)
# Chain of PPIB (P23284 whole entry): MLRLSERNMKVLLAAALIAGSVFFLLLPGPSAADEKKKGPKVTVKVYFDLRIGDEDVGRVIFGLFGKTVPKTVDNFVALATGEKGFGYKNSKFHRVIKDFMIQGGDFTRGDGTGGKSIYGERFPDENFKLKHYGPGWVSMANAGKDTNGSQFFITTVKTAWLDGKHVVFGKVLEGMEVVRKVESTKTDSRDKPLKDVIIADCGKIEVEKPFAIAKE
# CCDC93 = CCDC93 (UniProt Q567U6)
# CCT4 = CCT4 (UniProt P50991)
# CCT7 = CCT7 (UniProt Q99832)
# CCT8 = CCT8 (UniProt P50990)
# CDC23 = CDC23 (UniProt Q9UJX2)
# CFL1 = CFL1 (UniProt P23528)
# CHMP1A = CHMP1A (UniProt Q9HD42)
# CHMP3 = CHMP3 (UniProt Q9Y3E7)
# CHMP2B = CHMP2B (UniProt Q9UQN3)
# Chain of HSPA5, P11021 (P11021 whole entry): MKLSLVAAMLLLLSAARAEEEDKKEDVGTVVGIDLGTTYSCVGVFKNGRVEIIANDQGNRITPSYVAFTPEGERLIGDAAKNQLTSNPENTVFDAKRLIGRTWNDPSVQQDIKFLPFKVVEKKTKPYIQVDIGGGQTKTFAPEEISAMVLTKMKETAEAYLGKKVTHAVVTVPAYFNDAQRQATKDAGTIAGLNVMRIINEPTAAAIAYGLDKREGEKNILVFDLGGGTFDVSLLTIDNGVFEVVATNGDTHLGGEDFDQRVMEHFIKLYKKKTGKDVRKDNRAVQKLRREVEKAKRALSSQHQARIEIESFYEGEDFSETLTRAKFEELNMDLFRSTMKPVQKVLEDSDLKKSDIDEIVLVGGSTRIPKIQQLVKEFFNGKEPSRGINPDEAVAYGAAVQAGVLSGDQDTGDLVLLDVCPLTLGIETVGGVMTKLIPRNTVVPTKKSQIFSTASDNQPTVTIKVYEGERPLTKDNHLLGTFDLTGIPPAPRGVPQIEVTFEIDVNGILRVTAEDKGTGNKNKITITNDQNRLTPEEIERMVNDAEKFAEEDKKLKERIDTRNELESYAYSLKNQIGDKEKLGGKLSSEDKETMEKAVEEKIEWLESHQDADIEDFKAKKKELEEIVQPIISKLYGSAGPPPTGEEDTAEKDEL
# Chain of AP1G1, O43747 (O43747 whole entry): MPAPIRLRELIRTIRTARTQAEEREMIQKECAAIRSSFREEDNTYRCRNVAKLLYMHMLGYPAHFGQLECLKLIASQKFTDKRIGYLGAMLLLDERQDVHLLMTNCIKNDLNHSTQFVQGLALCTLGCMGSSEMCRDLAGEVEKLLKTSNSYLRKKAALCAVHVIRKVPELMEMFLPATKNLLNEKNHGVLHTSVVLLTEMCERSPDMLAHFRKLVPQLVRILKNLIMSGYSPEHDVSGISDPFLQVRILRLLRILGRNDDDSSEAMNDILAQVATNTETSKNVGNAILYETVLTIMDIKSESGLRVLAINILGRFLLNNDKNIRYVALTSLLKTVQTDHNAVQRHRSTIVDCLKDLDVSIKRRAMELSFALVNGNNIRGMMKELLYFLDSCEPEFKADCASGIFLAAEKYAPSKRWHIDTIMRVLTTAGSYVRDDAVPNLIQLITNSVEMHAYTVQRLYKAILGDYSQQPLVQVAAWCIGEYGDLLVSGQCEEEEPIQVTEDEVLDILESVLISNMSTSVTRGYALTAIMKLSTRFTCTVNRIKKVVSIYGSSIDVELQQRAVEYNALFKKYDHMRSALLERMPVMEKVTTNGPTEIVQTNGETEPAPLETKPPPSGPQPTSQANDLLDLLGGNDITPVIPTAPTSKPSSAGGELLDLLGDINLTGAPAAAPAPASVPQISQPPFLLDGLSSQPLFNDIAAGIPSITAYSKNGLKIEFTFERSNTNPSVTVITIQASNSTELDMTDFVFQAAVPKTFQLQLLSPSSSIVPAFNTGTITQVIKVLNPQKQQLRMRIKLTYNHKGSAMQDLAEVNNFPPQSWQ
# Chain of AP1M1 (Q9BXS5 whole entry): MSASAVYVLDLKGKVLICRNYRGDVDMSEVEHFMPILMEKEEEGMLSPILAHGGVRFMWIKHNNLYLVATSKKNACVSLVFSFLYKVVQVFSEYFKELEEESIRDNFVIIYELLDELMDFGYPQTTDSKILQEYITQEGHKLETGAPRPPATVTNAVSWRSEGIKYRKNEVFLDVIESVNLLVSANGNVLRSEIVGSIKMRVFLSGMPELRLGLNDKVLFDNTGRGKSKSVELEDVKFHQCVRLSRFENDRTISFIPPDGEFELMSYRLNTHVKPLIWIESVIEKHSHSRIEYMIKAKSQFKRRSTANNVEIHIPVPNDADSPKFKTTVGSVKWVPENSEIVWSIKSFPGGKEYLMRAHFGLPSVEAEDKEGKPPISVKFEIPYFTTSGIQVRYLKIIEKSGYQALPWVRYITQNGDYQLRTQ
# Chain of PDIA4, P13667 (P13667 whole entry): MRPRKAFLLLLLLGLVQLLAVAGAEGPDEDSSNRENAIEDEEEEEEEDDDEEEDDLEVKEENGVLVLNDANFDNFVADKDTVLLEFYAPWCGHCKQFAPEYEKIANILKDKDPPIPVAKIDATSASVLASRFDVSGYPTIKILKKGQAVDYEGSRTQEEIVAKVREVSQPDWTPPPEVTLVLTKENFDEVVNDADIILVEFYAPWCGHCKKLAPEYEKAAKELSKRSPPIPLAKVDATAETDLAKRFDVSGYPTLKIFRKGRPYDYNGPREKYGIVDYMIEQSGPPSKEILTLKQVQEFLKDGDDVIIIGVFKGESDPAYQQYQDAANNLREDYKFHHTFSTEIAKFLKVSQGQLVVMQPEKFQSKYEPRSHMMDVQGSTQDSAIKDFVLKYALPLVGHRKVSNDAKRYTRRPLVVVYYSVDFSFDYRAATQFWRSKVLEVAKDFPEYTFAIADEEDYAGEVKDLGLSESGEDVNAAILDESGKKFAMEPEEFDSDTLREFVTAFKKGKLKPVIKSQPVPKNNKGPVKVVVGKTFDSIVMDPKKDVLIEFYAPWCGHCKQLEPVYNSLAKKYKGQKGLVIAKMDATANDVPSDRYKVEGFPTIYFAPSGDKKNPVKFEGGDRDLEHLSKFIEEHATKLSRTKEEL
# Chain of ATP6V1B2, P21281 (P21281 whole entry): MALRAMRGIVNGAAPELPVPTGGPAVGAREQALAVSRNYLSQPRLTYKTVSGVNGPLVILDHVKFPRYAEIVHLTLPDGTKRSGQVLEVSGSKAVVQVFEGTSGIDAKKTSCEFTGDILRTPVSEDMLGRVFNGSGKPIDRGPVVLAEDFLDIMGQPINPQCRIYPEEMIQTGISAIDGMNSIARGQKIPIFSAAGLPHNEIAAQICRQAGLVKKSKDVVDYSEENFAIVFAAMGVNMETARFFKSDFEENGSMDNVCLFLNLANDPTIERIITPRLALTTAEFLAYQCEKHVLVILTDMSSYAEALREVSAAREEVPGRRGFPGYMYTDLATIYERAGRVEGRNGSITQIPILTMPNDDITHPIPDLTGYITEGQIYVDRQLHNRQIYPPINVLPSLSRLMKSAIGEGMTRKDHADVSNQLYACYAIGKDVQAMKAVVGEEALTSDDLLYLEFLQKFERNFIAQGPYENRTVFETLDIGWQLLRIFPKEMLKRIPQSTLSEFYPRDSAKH
# Chain of ANXA6, P08133 (P08133 whole entry): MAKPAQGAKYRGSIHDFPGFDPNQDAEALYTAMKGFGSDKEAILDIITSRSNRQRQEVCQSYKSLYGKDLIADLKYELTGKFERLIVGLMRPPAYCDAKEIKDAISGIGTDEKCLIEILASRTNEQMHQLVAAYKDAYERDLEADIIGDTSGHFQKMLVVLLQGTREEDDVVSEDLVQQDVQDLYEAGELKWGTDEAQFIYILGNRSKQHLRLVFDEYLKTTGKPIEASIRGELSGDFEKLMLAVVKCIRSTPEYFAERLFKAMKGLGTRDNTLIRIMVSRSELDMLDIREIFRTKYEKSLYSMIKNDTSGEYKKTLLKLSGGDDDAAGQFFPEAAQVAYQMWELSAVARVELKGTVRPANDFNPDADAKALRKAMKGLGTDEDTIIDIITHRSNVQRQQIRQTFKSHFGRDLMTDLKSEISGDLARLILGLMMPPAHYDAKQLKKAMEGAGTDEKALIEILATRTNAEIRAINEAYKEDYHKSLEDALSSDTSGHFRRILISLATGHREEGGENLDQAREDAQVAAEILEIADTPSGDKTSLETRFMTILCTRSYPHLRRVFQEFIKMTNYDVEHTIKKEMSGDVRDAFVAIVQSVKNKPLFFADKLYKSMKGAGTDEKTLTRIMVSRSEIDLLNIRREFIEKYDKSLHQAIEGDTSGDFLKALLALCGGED
# Chain of WDR1, O75083 (O75083 whole entry): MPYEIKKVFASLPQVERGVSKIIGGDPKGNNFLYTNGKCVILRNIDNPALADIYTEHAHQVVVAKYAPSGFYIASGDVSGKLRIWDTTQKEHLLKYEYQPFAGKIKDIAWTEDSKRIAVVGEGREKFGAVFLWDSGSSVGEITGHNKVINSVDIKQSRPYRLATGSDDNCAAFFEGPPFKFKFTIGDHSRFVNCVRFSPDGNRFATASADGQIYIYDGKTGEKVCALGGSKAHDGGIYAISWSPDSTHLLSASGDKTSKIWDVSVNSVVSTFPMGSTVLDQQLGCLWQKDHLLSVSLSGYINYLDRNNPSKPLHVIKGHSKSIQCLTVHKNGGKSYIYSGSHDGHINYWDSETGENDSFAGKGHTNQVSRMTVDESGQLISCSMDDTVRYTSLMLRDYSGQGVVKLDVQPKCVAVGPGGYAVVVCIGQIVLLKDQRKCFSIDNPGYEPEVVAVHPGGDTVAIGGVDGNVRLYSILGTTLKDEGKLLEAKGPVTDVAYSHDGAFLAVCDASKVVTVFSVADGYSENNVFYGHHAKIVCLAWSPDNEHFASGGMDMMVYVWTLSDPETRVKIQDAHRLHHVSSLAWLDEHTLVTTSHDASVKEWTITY
substance,measurement,setting,value
"ARPC3, O15145",cross-linked residues,ACTR2,K61 - K46
same,cross-linked residues,ACTR3,K61 - K348
"HOOK3, Q86VS8",cross-linked residues,AKTIP,K649 - K210
"ANXA6, P08133",cross-linked residues,ANXA4,K478 - K57
"AP1G1, O43747",cross-linked residues,AP1M1,K410 - K326
same,cross-linked residues,AP1S1,K334 - K56
"AP1B1, Q10567",cross-linked residues,AP1M1,K282 - K217
"AP3D1, O14617",cross-linked residues,AP3S1,K7 - K149
"MDH2, P40926",cross-linked residues,ARHGEF1,K185 - K567
"ARPC5, O15511",cross-linked residues,ARPC4,K67 - K44
"ARPC4, P59998",cross-linked residues,ARPC5L,K44 - K69
"ASCC3, Q8N3C0",cross-linked residues,ASCC2,K18 - K41
"ATP6V1B2, P21281",cross-linked residues,ATP6V1A,K137 - K220
same,cross-linked residues,ATP6V1D,K430 - K24
"S100A6, P06703",cross-linked residues,BZW1,K26 - K223
same,cross-linked residues,DNM2,K47 - K299
same,cross-linked residues,LRRC59,K47 - K73
"HSPA5, P11021",cross-linked residues,CALR,K340 - K360
same,cross-linked residues,HSP90B1,K523 - K671
same,cross-linked residues,HSPA4,K81 - K272
same,cross-linked residues,HSPA8,K579 - K601
same,cross-linked residues,HSPH1,K376 - K703
same,cross-linked residues,MANF,K185 - K163
"PDIA4, P13667",cross-linked residues,CALR,K245 - K360
same,cross-linked residues,PPIB,K245 - K116
"CCDC22, O60826",cross-linked residues,CCDC93,K373 - K363
"CCT3, P49368",cross-linked residues,CCT4,K529 - K65
"CCT5, P48643",cross-linked residues,CCT7,K214 - K250
"TCP1, P17987",cross-linked residues,CCT8,K494 - K466
"CDC16, Q13042",cross-linked residues,CDC23,K572 - K547
"WDR1, O75083",cross-linked residues,CFL1,K180 - K22
"CHMP2A, O43633",cross-linked residues,CHMP1A,K124 - K83
same,cross-linked residues,CHMP3,K9 - K106
"VTA1, Q9NP79",cross-linked residues,CHMP2B,K52 - K195
